Inconclusive results are not listed. Active and inactive are the calls of the source. Calls follow the shape of the dose curve; as a rule, active = well fitted curve in the direction sought with a large enough effect; inconclusive = small, poorly fitted or top-dose-only effect, or another doubt; inactive = no such curve, though single readings can be large; an effect the other way counts as inactive or inconclusive.
Experiments:
[1] = Cell Viability - LYMP1-002 - Assay at 16 hr (AID 948)
How it was run: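 Seed 2500 LYMP1-002 cells per well in complete medium and hold 5 hr at 37 C. Add compound across a concentration series and incubate 16 hr at 37 C. Add CellTiter-Glo, wait 30 min at room temperature, read luminescence.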

[2] = MultiTox-Fluor Cytotoxicity Assay - LYMP1-002 - Live Cells (AID 955);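 also: cells exposed to compound for 16 hours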
How it was run: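 In this qHTS viability format, lymphoblastoid cells (LYMP1-002, human) received compound for 16 hr at 37 C. Fluorogenic GF-AFC cleavage by viable cells was detected at 405/510 nm after 1 h at room temperature.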

[3] = MultiTox-Fluor Cytotoxicity Assay - LYMP1-002 - Dead Cells (AID 960); also: nearly all actives have a fitted effect of over 60% in size
How it was run: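 Concentration-dependent increases in membrane-leaked protease activity are quantified in LYMP1-002 cells after 16 hr treatment; values are normalized against DMSO and tetraoctylammonium bromide (15 uM) controls and AC50 derived by Hill modeling.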

[4] = MultiTox-Fluor Cytotoxicity Assay - LYMP1-003 - Dead Cells (AID 961); also: nearly all actives have a fitted effect of over 70% in size
How it was run: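 Human lymphoblastoid LYMP1-003 cells (2500/well) were treated with compounds for 16 hr at 37 C in complete medium. Dead-cell protease release was read by bis-AAF-R110 fluorescence (Ex/Em 485/520). AC50 came from Hill fits, normalized to DMSO and 15 uM tetraoctylammonium bromide.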

[5] = MultiTox-Fluor Cytotoxicity Assay - LYMP1-003 - Live Cells (AID 962);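 also: cells exposed to compound for 16 hours at 37 °C; cytotoxic hits lower the live-cell protease signal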
How it was run: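 Human lymphoblastoid line LYMP1-003 in complete culture medium, treated 16 hr with titrated compounds. Viable cells quantified via cell-permeant GF-AFC substrate fluorescence; AC50 derived by Hill fitting.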

[6] = Cell Viability - LYMP1-003 - Assay at 24 hr (AID 963)
How it was run: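 The lymphoblastoid line was treated with titrated compounds for 24 hours, and viable cell number estimated from luciferase-based ATP luminescence.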

[7] = Cell Viability - LYMP1-003 - Assay at 40 hr (AID 964); also: series mostly up to about 92 µM; nearly all actives have a fitted effect of over 60% in size
How it was run: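 Acute toxicity is scored as a concentration-dependent loss of intracellular ATP in LYMP1-003 cells (2500/well, complete medium) after 40 hr at 37 C, measured by CellTiter-Glo luminescence; AC50 values derive from standard Hill modelling.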

[8] = Cell Viability - LYMP2-003 (AID 965);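 also: cells exposed to compounds for 24 h before reading; nearly all actives have a fitted effect of over 50% in size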
How it was run: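 Seed 2500 lymphoblastoid cells/well; incubate 5 hr, 37 C; add compounds; incubate 24 hr, 37 C; add CellTiter-Glo, 30 min RT; read luminescence. AC50 from Hill fit.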

[9] = Cell Viability - LYMP2-004 (AID 966); also: nearly all actives have a fitted effect of over 65% in size
How it was run: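 Viable-cell number estimated from ATP luminescence (CellTiter-Glo) in 2500 human lymphoblastoid cells/well after 24 hr at 37 C with compound. AC50 fitted to the standard Hill equation.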

[10] = Cell Viability - LYMP2-005 (AID 967); also: series mostly up to about 92 µM
How it was run: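 Acute cytotoxicity is scored as a concentration-dependent drop in intracellular ATP in human lymphoblastoid LYMP2-005 cells after 24 h compound treatment. ATP is quantified by luciferase luminescence, and AC50 is derived by Hill-equation modelling.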

[11] = Cell Viability - LYMP2-009 (AID 968); also: series mostly up to about 92 µM; nearly all actives have a fitted effect of over 55% in size
[12] = Cell Viability - LYMP2-011 (AID 969); also: nearly all actives have a fitted effect of over 60% in size
How it was run: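 Cells seeded at 2500 per well rest 5 hr before compound addition, then incubate 24 hr at 37 C. CellTiter-Glo reagent is added for 30 min at room temperature before luminescence detection.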

[13] = Cell Viability - LYMP2-013 (AID 970); also: series mostly up to about 92 µM; nearly all actives have a fitted effect of over 55% in size
How it was run: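 In complete culture medium, human lymphoblastoid cells were dosed for 24 hr at 37 C, with tetraoctylammonium bromide (6.4pM to 92 uM) as positive control. Viability reflects luciferase-based ATP signal; AC50 derived from concentration-response curves.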

[14] = Cell Viability - LYMP2-017 (AID 972);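 also: series mostly up to about 92 µM; cells exposed to compound for 24 hours at 37 °C; nearly all actives have a fitted effect of over 55% in size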
How it was run: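 In this qHTS format, lymphoblastoid cells in complete medium receive test compound for a day at 37 C before ATP content is quantified by luciferase luminescence. Reported AC50 figures come from standard Hill-equation curve fitting.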

[15] = Cell Viability - LYMP2-019 (AID 973); also: nearly all actives have a fitted effect of over 55% in size
How it was run: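 AC50 values come from Hill-equation modelling of qHTS concentration-response curves, where viability is measured as luciferase-based ATP luminescence in the lymphoblastoid line after 24 hr compound exposure in complete culture medium.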

[16] = Cell Viability - LYMP2-021 (AID 974)
How it was run: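 In qHTS format, compounds are tested against 2500 lymphoblastoid cells per well for 24 h; viable cell number is inferred from ATP-driven luciferase light, and Hill-equation fitting yields AC50 values.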

[17] = Cell Viability - LYMP2-023 (AID 975)
How it was run: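 In this qHTS, ATP-based luciferase luminescence (CellTiter-Glo) is quantified in human lymphoblastoid cells after 24 hr compound treatment at 37 C; tetraoctylammonium bromide serves as positive control. Concentration-response curves are Hill-fitted to give AC50.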

[18] = Cell Viability - LYMP2-025 (AID 976); also: series mostly up to about 92 µM
How it was run: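 Luminescent ATP readout after 24 hr treatment of a human lymphoblastoid line (LYMP2-025, 2500 cells/well, 37 C). Reagent developed 30 min at room temperature; AC50 fitted with the Hill equation.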

[19] = Cell Viability - LYMP2-002 (AID 977);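 also: series mostly up to about 92 µM; compound exposure lasted 24 h at 37 °C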
How it was run: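 Human lymphoblastoid cells, 2500/well, complete medium; 5 h 37 C settle; compound 24 h 37 C; CellTiter-Glo, 30 min RT; luminescence. Decrease in ATP = cytotoxicity; AC50 via Hill equation.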

[20] = Cell Viability - LYMP2-006 (AID 978); also: series mostly up to about 92 µM; nearly all actives have a fitted effect of over 60% in size
How it was run: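 Cells are seeded at 2500 per well and rested 5 hr at 37 C. Compounds are added across a concentration series for 24 hr at 37 C, after which ATP is quantified by luciferase luminescence.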

[21] = Cell Viability - LYMP2-007 (AID 979)
How it was run: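 Measured via luciferase-based ATP quantitation: lymphoblastoid cells, 24 hr compound exposure at 37 C, AC50 from Hill fits.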

[22] = Cell Viability - LYMP2-008 (AID 980); also: nearly all actives have a fitted effect of over 60% in size
How it was run: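 Measured: ATP-dependent luminescence, proportional to viable cell number, in human lymphoblastoid cells treated 24 hr with compound in complete culture medium. Values are AC50s from Hill-equation modelling of qHTS titrations.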

[23] = Cell Viability - LYMP2-010 (AID 981)
How it was run: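 This 24 hr viability screen uses LYMP2-010 lymphoblastoid cells, quantifies ATP via luciferase luminescence, and derives AC50 from Hill fits of qHTS concentration-response data.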

[24] = Cell Viability - LYMP2-012 (AID 982)
[25] = Cell Viability - LYMP2-014 (AID 983); also: series mostly up to about 92 µM; nearly all actives have a fitted effect of over 50% in size
How it was run: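 Quantitative HTS in lymphoblastoid cells: 24 hr compound exposure, then CellTiter-Glo ATP luminescence. Positive control was tetraoctylammonium bromide, 6.4pM to 92 uM.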

Measured: Potency

C=CCc1ccc(OC)c(OC)c1
inactive: all assays above

Source: PubChem BioAssay (NCATS)
